We go through five compounds from publication PMC5540273 (PLoS ONE, 2017).

What all share (details): concentration: 1 μM, replicates: in singlicate; n = 1
The test system of assay [1] is PFTAIRE2.
The test system of assay [2] is T1, PFTK1.
T1 construct: gene CDK14

Assay [3] concerns PHKG1.
Assay [4] deals with PHKG2.
The subject of assay [5] is PIK3C2B.
Assay [6] deals with PIK3C2G.
In assay [7] the test system is PIK3CA.
Assay [8] has as its system PIK3CB.
Assay [9] relates to PIK3CD.
Assay [10] relates to PIK3CG.
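Further: KINOMEscan kinase panel screen.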

As to `c1ccc(-c2ccnc3[nH]ccc23)cc1` [SB-693578], the “%Inh” value turned out to be 9% in [1]; 9% in assay [2]; 0% in [3]; 0% in assay [4]; 0% in [5]; 0% in assay [6]. The “%Inh” value in assay [7], in assay [8], in assay [9] and in assay [10] was 0% throughout.

With `COC(=O)c1cccc(NC(=O)NC2CCN(c3ccnc(Nc4ccc(OC)cc4)n3)C2)c1` (centres unmarked) [GSK1379746], the “%Inh” value in assay [1] stood at 10%; in [2], 27%; in assay [3], 19%; in assay [4], 0%; in [5] it was 20%; in assay [6] it was 0%. The “%Inh” value is reported as 0% in [7], 0% in [8], 30% in assay [9] and 0% in assay [10].

Regarding `Cc1ccc(NC(=O)Nc2ccccc2F)cc1-c1ccc(C(=O)Nc2ccncc2)cc1` [GSK1398477], the “%Inh” value in assay [1] worked out at 28%; in [2], 25%; in assay [3] it was 23%; in [4] it was 4%; in assay [5] it was 0%; in assay [6] it was 0%. In addition, the “%Inh” value in [7], in [8], in [9] and in [10] was 0% each time.

`COc1ccc(CSc2nnc(-c3ccc4nccn4c3)o2)cc1C(F)(F)F`: the “%Inh” value is recorded as 0% in assay [1]; 4% in [2]; 0% in [3]; 0% in assay [4]; 21% in assay [5]; 12% in assay [6]. The “%Inh” value is 15% in assay [7], 11% in [8], 29% in assay [9] and 32% in [10].

Consider `O=c1cc(N2CCOCC2)nc2n(Cc3ccccc3F)ccn12` [GSK2297428], for which the “%Inh” value in assay [1] was found to be 0%; in assay [2], 23%; in [3], 0%; in assay [4], 0%; in [5], 2%; in assay [6], 0%. For the same compound, the “%Inh” value in [7] was 6%; in assay [8] it was 94.5%; in [9], 32%; in assay [10] it was 24%.
